# From publication PMC7862700, “An all-to-all approach to the identification of sequence-specific readers for epigenetic DNA modifications on cytosine”
# What was measured:
# Assay in all cases: DAPPL (digital affinity profiling via proximity ligation, sequencing); 10 mM Tris-HCl pH 7.5, 50 mM NaCl, 1 mM DTT, 4% glycerol, room temperature, 30 min; GST-TFs on glutathione beads, 16-mer random dsDNA library, 0.1% formaldehyde crosslink after washing; high values mean tight binding
# [1] = target: T1, FLI1 (Homo sapiens, UniProt Q01543 1-452); details: protein: recombinant; tags: N-terminal GST; dsDNA, one strand shown
# T1 sequence: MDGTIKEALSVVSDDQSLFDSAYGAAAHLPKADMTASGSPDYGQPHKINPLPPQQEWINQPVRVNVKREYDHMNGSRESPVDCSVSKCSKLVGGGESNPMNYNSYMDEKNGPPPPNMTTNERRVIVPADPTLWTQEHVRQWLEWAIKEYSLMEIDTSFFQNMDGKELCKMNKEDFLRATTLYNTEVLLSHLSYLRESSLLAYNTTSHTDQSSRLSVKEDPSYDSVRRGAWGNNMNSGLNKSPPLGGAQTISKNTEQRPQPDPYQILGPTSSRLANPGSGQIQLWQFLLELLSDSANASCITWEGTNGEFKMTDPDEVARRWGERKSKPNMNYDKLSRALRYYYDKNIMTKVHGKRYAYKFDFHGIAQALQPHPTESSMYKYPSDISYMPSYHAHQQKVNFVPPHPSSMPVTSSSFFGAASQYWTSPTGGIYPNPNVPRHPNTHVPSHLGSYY
# Method in brief: (§1)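 Human transcription factors fused to GST were expressed in yeast, captured on glutathione beads, given DNA barcodes and pooled with a GST-only negative control. Pools were incubated with 200 nmole of a 16-mer random double-stranded DNA library in Tris/NaCl/DTT/glycerol buffer at room temperature for 30 min. They were then washed, crosslinked with 0.1% formaldehyde, proximity-ligated (BsaI/T4 ligase, 1 h, 37 °C), PCR-amplified and sequenced on an Illumina NextSeq500. Binding signal is each 6-mer's read frequency for a factor divided by its frequency for the GST control.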
# [2] = target: T2, ELK1 (Homo sapiens, UniProt P19419 1-428); details: protein: recombinant; tags: N-terminal GST; dsDNA, one strand shown
# T2 sequence: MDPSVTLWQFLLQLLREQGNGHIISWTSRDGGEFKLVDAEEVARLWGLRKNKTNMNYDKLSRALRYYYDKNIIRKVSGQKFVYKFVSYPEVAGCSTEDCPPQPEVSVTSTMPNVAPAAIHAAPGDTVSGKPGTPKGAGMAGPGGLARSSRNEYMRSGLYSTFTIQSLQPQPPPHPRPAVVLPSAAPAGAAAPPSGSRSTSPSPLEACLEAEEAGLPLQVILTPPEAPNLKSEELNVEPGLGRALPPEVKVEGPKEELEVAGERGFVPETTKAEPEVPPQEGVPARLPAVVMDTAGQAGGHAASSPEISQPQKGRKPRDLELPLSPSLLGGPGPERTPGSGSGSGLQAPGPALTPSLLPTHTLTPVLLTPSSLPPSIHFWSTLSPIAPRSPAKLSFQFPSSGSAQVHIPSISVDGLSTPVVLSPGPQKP
# Method in brief: as §1
# [3] = target: T3, GABPA (Homo sapiens, UniProt Q06546 1-454); details: protein: recombinant; tags: N-terminal GST; dsDNA, one strand shown
# T3 sequence: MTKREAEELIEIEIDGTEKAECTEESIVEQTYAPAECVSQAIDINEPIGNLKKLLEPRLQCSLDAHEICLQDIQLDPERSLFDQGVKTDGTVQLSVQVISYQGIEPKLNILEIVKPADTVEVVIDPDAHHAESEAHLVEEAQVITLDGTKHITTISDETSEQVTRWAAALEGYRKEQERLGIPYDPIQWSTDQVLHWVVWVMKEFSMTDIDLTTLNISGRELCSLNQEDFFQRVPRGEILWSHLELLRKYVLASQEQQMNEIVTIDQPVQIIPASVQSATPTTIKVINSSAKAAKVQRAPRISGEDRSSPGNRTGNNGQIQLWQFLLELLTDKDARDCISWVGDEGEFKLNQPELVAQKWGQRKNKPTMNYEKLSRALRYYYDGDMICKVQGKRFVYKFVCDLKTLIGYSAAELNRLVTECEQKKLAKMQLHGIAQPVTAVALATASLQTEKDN
# Method in brief: as §1
# [4] = target: T4, ERG (Homo sapiens, UniProt P11308 1-479); details: protein: recombinant; tags: N-terminal GST; dsDNA, one strand shown
# T4 sequence: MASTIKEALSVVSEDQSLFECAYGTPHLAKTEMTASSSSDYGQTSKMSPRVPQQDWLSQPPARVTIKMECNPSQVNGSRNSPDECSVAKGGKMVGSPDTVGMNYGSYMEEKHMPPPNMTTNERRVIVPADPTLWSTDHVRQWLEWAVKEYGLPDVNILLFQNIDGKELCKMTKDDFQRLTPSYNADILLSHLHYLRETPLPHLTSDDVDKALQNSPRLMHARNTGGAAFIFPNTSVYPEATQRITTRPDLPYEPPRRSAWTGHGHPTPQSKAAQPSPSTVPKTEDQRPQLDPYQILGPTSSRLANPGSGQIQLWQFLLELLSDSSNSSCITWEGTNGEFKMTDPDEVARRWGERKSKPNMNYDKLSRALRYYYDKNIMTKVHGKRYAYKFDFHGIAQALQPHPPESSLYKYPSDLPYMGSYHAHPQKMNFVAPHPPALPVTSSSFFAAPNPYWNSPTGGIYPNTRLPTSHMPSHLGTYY
# Method in brief: as §1
# [5] = target: ELF1 (Homo sapiens, UniProt P32519 1-619); details: protein: recombinant; tags: N-terminal GST; dsDNA, one strand shown
# ELF1, sequence (P32519 whole entry): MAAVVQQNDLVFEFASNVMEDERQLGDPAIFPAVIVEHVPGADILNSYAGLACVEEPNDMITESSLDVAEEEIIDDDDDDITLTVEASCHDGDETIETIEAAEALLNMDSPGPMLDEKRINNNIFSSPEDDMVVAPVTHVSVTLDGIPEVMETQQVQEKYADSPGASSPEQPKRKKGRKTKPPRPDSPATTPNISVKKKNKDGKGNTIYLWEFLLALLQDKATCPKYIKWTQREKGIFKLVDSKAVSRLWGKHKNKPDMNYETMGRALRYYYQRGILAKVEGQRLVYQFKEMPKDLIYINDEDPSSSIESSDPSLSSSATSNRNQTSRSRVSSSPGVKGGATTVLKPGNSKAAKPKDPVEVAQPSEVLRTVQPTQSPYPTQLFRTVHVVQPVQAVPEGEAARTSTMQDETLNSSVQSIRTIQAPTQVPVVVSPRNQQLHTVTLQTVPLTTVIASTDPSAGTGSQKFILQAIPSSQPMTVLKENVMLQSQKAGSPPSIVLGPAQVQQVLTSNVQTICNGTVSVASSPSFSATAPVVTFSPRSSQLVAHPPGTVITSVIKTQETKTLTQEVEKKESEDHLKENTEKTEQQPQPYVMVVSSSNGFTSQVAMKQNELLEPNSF
# Method in brief: as §1
# [6] = target: T5, EHF (Homo sapiens, UniProt Q9NZC4 1-300); details: protein: recombinant; tags: N-terminal GST; dsDNA, one strand shown
# T5 sequence: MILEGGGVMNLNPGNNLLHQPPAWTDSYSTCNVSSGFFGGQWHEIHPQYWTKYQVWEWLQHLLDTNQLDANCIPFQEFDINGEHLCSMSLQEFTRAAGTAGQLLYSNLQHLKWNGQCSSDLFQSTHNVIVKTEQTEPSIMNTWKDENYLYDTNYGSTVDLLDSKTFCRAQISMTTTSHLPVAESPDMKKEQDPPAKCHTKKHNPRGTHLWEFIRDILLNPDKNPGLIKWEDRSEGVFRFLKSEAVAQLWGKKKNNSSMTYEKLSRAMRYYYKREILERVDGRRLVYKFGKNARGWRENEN
# Method in brief: as §1
# [7] = target: SPI1 (Homo sapiens, UniProt P17947 1-270); details: protein: recombinant; tags: N-terminal GST; dsDNA, one strand shown
# Method in brief: as §1
# [8] = target: SPIB (Homo sapiens, UniProt Q01892 1-262); details: protein: recombinant; tags: N-terminal GST; dsDNA, one strand shown
# SPIB, sequence (Q01892 whole entry): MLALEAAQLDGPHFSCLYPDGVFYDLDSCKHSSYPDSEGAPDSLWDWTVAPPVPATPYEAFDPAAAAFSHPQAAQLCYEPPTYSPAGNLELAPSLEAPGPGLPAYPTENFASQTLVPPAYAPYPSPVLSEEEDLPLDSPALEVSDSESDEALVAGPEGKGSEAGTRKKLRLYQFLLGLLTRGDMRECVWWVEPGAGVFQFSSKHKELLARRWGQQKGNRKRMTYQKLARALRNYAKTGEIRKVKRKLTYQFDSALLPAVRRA
# Method in brief: as §1
# [9] = target: T6, ELK3 (Homo sapiens, UniProt P41970 1-407); details: protein: recombinant; tags: N-terminal GST; dsDNA, one strand shown
# T6 sequence: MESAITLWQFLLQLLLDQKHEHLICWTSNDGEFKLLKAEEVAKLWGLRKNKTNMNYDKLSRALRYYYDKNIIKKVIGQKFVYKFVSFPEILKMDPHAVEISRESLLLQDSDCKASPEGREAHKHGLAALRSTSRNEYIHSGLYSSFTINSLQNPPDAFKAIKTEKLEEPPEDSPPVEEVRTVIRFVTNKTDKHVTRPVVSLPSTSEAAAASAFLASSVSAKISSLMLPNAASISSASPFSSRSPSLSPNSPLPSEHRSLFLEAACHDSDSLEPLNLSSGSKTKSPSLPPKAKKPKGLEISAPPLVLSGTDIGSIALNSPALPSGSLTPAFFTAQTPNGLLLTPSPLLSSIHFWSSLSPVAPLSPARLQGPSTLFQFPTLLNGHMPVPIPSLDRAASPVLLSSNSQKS
# Method in brief: as §1
# [10] = target: T7, FEV (Homo sapiens, UniProt Q99581 1-238); details: protein: recombinant; tags: N-terminal GST; dsDNA, one strand shown
# T7 sequence: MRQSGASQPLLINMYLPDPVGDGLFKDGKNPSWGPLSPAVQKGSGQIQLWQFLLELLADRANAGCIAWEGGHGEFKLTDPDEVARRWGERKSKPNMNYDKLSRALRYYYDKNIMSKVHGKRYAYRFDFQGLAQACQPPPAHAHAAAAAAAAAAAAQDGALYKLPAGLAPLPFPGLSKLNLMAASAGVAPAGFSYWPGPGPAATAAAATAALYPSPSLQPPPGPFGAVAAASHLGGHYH
# Method in brief: as §1
# [11] = target: ETV5 (Homo sapiens, UniProt P41161 1-510); details: protein: recombinant; tags: N-terminal GST; dsDNA, one strand shown
# ETV5, sequence (P41161 whole entry): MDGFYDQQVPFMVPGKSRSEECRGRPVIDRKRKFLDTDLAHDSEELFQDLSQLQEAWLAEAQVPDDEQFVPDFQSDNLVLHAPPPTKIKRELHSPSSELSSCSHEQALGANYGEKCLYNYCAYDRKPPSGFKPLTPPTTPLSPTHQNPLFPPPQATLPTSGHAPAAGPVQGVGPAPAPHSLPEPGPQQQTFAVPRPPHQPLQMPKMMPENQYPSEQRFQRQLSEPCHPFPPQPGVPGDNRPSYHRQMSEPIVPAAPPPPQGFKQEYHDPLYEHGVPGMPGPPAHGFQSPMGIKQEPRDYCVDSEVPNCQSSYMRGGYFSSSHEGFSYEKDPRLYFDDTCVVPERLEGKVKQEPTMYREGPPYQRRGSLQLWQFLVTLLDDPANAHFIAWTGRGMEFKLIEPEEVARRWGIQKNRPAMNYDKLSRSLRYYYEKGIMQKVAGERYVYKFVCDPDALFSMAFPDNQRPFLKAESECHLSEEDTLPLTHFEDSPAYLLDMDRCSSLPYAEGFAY
# Method in brief: as §1
# [12] = target: HSF1 (Homo sapiens, UniProt Q00613 1-529); details: protein: recombinant; tags: N-terminal GST; chain copies: 3; dsDNA, one strand shown
# HSF1, sequence (Q00613 whole entry): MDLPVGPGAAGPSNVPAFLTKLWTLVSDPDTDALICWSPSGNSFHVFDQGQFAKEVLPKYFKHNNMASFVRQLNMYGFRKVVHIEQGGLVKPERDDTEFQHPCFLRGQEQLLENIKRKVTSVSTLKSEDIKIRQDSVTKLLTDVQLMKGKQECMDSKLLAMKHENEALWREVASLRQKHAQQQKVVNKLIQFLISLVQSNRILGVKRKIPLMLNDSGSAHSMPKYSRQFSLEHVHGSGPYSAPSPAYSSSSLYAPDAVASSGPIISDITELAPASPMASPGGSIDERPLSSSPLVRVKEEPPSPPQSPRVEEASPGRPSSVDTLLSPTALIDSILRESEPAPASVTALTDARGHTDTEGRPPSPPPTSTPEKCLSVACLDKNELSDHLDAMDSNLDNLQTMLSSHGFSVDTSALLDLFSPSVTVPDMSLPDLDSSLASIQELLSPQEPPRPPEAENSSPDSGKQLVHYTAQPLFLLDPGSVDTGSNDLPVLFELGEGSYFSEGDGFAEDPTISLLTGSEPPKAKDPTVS
# Method in brief: as §1
# [13] = target: T8, SPIC (Homo sapiens, UniProt Q8N5J4 1-248); details: protein: recombinant; tags: N-terminal GST; dsDNA, one strand shown
# T8 sequence: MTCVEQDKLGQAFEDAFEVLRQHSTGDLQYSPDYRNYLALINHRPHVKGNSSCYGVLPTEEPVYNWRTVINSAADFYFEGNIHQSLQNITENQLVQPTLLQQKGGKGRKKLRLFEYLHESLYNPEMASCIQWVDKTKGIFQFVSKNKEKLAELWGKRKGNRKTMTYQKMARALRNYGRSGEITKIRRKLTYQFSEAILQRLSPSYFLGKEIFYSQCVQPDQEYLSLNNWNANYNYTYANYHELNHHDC
# Method in brief: as §1
# [14] = target: ELF4 (Homo sapiens, UniProt Q99607 1-663); details: protein: recombinant; tags: N-terminal GST; dsDNA, one strand shown
# ELF4, sequence (Q99607 whole entry): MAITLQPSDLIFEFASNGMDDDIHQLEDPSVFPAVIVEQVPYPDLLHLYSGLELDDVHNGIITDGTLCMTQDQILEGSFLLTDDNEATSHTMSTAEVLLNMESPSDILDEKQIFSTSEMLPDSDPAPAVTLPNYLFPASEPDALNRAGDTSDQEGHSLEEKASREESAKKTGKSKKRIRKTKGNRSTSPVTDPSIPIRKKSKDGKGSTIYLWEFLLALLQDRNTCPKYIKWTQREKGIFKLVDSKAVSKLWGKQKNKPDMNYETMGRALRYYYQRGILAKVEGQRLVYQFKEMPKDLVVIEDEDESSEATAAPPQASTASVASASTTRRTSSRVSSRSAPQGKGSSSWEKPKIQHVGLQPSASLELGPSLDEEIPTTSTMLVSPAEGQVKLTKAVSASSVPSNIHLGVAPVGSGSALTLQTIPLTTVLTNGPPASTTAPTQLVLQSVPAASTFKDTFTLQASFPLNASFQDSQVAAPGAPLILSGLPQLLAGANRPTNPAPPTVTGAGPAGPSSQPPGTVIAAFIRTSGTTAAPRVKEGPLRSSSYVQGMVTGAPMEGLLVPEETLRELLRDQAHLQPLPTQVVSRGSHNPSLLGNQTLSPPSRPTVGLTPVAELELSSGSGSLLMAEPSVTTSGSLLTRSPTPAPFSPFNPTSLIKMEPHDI
# Method in brief: as §1
# [15] = target: T9, ELK4 (Homo sapiens, UniProt P28324-2 1-405); details: protein: recombinant; tags: N-terminal GST; dsDNA, one strand shown
# T9 sequence: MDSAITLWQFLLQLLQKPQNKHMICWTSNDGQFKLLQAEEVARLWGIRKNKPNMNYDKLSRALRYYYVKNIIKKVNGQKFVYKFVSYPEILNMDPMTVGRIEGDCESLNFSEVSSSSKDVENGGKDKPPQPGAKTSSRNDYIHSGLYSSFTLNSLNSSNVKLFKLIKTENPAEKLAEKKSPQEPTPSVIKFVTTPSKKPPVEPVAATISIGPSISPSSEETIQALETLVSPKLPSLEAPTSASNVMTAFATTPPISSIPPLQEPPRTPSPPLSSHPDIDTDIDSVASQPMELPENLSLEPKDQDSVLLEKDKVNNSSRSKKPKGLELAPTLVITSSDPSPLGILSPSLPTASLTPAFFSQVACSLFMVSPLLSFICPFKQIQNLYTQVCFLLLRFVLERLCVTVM
# Method in brief: as §1
# [16] = target: T10, ETV2 (Homo sapiens, UniProt O00321 1-342); details: protein: recombinant; tags: N-terminal GST; dsDNA, one strand shown
# T10 sequence: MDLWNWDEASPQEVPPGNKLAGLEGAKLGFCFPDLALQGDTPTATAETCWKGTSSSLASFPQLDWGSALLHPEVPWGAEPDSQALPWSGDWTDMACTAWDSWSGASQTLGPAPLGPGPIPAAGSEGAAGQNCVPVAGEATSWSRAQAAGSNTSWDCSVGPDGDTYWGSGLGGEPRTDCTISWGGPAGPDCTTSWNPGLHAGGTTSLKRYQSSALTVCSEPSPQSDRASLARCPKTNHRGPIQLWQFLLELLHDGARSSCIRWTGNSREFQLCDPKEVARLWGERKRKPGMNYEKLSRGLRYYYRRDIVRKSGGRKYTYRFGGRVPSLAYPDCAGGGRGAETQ
# Method in brief: as §1
# [17] = target: T11, ELF3 (Homo sapiens, UniProt P78545 1-371); details: protein: recombinant; tags: N-terminal GST; dsDNA, one strand shown
# T11 sequence: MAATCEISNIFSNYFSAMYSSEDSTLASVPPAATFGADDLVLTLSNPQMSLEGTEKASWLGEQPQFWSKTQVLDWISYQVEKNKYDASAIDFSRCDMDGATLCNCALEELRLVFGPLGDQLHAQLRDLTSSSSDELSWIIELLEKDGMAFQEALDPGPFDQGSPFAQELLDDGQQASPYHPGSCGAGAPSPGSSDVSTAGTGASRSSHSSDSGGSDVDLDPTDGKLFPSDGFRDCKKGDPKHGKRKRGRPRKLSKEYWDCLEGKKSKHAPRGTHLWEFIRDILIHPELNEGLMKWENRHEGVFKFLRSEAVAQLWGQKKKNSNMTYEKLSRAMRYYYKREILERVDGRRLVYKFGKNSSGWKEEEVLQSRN
# Method in brief: as §1
# [18] = target: CRX (Homo sapiens, UniProt O43186 1-299); details: protein: recombinant; tags: N-terminal GST; dsDNA, one strand shown
# CRX, sequence (O43186 whole entry): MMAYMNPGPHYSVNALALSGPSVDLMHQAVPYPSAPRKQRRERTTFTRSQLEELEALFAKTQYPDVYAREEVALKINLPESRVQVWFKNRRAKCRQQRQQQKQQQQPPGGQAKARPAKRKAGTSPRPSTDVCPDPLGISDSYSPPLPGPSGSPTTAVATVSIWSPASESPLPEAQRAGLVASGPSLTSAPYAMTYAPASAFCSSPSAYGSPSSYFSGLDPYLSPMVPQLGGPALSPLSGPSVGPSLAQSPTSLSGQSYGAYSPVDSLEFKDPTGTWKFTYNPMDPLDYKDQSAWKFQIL
# Method in brief: as §1
# [19] = target: ETV1 (Homo sapiens, UniProt P50549 1-477); details: protein: recombinant; tags: N-terminal GST; dsDNA, one strand shown
# ETV1, sequence (P50549 whole entry): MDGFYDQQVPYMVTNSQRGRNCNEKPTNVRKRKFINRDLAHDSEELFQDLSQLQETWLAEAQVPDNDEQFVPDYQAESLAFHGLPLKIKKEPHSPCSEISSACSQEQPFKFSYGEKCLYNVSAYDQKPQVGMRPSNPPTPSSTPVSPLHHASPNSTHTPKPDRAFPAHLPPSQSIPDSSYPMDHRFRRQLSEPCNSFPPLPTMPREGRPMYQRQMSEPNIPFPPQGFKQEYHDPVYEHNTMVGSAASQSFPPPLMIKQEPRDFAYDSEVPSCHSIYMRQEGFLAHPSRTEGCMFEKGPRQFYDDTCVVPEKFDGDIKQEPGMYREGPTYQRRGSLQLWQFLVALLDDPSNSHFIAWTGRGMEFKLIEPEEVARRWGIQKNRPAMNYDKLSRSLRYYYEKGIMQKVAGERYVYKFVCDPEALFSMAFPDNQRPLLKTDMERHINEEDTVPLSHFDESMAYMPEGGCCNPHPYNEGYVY
# Method in brief: as §1
sequence,measurement,setting,value
CTGGCT,binding signal,[1],"1.33 fold enrichment (6-mer frequency, TF over GST control)"
same,binding signal,[2],"1.31 fold enrichment (6-mer frequency, TF over GST control)"
same,binding signal,[3],"1.37 fold enrichment (6-mer frequency, TF over GST control)"
same,binding signal,[4],"1.3 fold enrichment (6-mer frequency, TF over GST control)"
same,binding signal,[5],"1.25 fold enrichment (6-mer frequency, TF over GST control)"
same,binding signal,[6],"1.26 fold enrichment (6-mer frequency, TF over GST control)"
same,binding signal,[7],"1.18 fold enrichment (6-mer frequency, TF over GST control)"
same,binding signal,[8],"1.22 fold enrichment (6-mer frequency, TF over GST control)"
same,binding signal,[9],"1.12 fold enrichment (6-mer frequency, TF over GST control)"
same,binding signal,[10],"1.16 fold enrichment (6-mer frequency, TF over GST control)"
same,binding signal,[11],"1.13 fold enrichment (6-mer frequency, TF over GST control)"
same,binding signal,[12],"1.27 fold enrichment (6-mer frequency, TF over GST control)"
same,binding signal,[13],"1.13 fold enrichment (6-mer frequency, TF over GST control)"
same,binding signal,[14],"1.18 fold enrichment (6-mer frequency, TF over GST control)"
same,binding signal,[15],"1.42 fold enrichment (6-mer frequency, TF over GST control)"
same,binding signal,[16],"1.5 fold enrichment (6-mer frequency, TF over GST control)"
same,binding signal,[17],"1.19 fold enrichment (6-mer frequency, TF over GST control)"
same,binding signal,[18],"1.21 fold enrichment (6-mer frequency, TF over GST control)"
same,binding signal,[19],"1.1 fold enrichment (6-mer frequency, TF over GST control)"
